Reference: PubChem BioAssay (NCI)
About 83,000 compounds went through this panel and 20% of them were active in at least one assay; those are over-represented in the sample as a whole.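 Each cell line was grown in a 96-well plate and treated with one concentration of compound for 48 hours. Values below 10 were considered active.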 Values without a mark were called inactive. Active and inactive are the calls of the source.

Columns and labels:
Assay in all cases: NCI-60 one-dose screen, 48 h (100 = growth as untreated, 0 = no growth, -100 = all killed)
Settings in all cases: 10 µM unless noted
[1] = system: SK-MEL-2 melanoma
[2] = system: EKVX NSCLC
[3] = system: SN12C renal
[4] = system: UO-31 renal
[5] = system: TK-10 renal
[6] = system: ACHN renal
[7] = system: CAKI-1 renal
[8] = system: A498 renal
[9] = system: CCRF-CEM leukemia
[10] = system: MOLT-4 leukemia
[11] = system: SR leukemia
[12] = system: RPMI-8226 leukemia
[13] = system: OVCAR-8 ovarian
[14] = system: OVCAR-5 ovarian
[15] = system: OVCAR-4 ovarian
[16] = system: SK-OV-3 ovarian
[17] = system: IGROV1 ovarian
[18] = system: HS 578T breast
[19] = system: NCI/ADR-RES ovarian

Compound	growth [1]	growth [2]	growth [3]	growth [4]	growth [5]	growth [6]	growth [7]	growth [8]	growth [9]	growth [10]	growth [11]	growth [12]	growth [13]	growth [14]	growth [15]	growth [16]	growth [17]	growth [18]	growth [19]
CC(C)C(/C=C/c1[nH]ncc1-c1cc(Cl)ccc1O)N1CCOCC1 (stereo not drawn)	91.3%	95.9%	97.7%	70%	119%	92.8%	69.7%	81.7%	97.7%	86%	87.9%	94.5%	91.9%	99.4%	94.3%	92.8%	88.6%	83.8%	88.1%
COc1cc(NC(=O)Nc2cccc(-c3cc(=O)c4c(OC)c(OC)c(OC)cc4o3)c2)cc(OC)c1OC	49.3%	62.2%	38.5%	24.7%	64.9%	56.1%	35.4%	19.1%	35.4%	32.1%	54.5%	31.4%	38.4%	79.5%	65.5%	111%	34.5%	17.1%	82.4%
COc1cc2cc(Oc3ccc(NC(=O)Nc4ccc(F)c(C(F)(F)F)c4)cc3)c(C)nc2cc1OCCN(C)C	115%	97.6%	96.4%	86.6%	106%	106%	85.1%	93.6%	15.8%	89.5%	1.94% (active)	80.2%	102%	137%	112%	116%	101%	108%	41.2%
O=C(CCl)Nc1ccc(NC(=O)c2cc(Cl)ccc2O)c(Cl)c1	92%	95.9%	68.4%	54.7%	129%	85.8%	59.2%	100%	9.8% (active)	25.7%	21.3%	49.8%	48.6%	121%	83%	90.9%	-45.3% (active)	86.9%	56.7%
Cc1[nH]c(C(=O)Nc2ccc(C(=O)NCC3CCNCC3)cc2OC(C)C)c(Cl)c1Cl	97.9%	82.8%	81.4%	88.6%	90.2%	99.9%	76.7%	79.4%	32.6%	19.6%	-0.735% (active)	42.3%	86.6%	84.9%	89.5%	97.3%	54.4%	69.1%	100%
Cc1cc(=O)oc2cc(OCCCOc3ccc(/C=C/C(=O)Nc4ccc(Br)cc4)cc3)ccc12	91.1%	91.6%	89.9%	82.3%	78.9%	46.7%	104%	82.9%	83.6%	96.4%	51.8%	75.6%	83.9%	95.4%	105%	98.2%	72.7%	76.3%	64.6%
Clc1ccc2[nH]cc(-c3nn4cc(-c5cccnc5)nc4s3)c2c1	101%	84.1%	96.6%	71.6%	184%	87.8%	69.7%	109%	84.3%	94.5%	109%	86.9%	103%	108%	105%	91%	87.9%	93.6%	102%
CCN(CC)c1ccc(/C=N/NC(=O)c2ccc(NS(C)(=O)=O)cc2)c(O)c1	40.7%	15.6%	31.4%	13.1%	47.9%	15.9%	18.8%	18.9%	6.1% (active)	9.84% (active)	10.6%	15.8%	12%	46%	31.3%	34.2%	20.3%	55.7%	36.9%
CCN(CC)c1ccc(/C=N/NC(=O)c2ccc(NS(C)(=O)=O)cc2)cc1	40.1%	22.4%	37.5%	15.7%	48.3%	10.9%	25.2%	40.1%	13%	14.4%	13.5%	42%	9.7% (active)	49.4%	35.6%	35.4%	21.2%	65.6%	58.3%
O=[N+]([O-])c1ccc(NC(=S)NNC(=S)Nc2ccc(F)cc2)cc1	105%	94.8%	90.7%	70.2%	103%	78.9%	68.7%	81.4%	103%	80.8%	91%	85.6%	91.7%	89.9%	95.7%	116%	83.5%	102%	84.2%
O=c1c2ccccc2cc2n1CCN=C2c1ccccc1	99.8%	101%	109%	78.6%	101%	96.9%	82.4%	89.4%	100%	102%	93.6%	99.2%	101%	108%	97.7%	103%	116%	92.6%	99.7%
C#CCOc1ccc(-c2csc(NC(=O)C=C)n2)cc1NS(=O)(=O)c1cccc2c(N(C)C)cccc12	69.4%	66.1%	31.2%	21.9%	63%	9.85% (active)	36.2%	79.8%	3.87% (active)	1.79% (active)	8.34% (active)	-9.93% (active)	23.2%	81.1%	63.2%	118%	32.3%	79.2%	27.5%
C1=CC(c2nn3c(-c4ccccc4)nnc3s2)=Cc2ccccc2O1	74.7%	88.5%	78.9%	53.4%	116%	76.7%	47.6%	67.5%	27.9%	39.2%	11.9%	35.6%	65.5%	87.6%	73.7%	106%	64.3%	61.1%	85.2%
N#Cc1c(-c2ccc(F)cc2)cc(-c2c[nH]c3ccccc23)nc1-c1c[nH]c2ccccc12	96.1%	92.8%	98.8%	84.7%	128%	102%	92.5%	89.4%	102%	103%	89.1%	101%	100%	109%	101%	96.9%	102%	95.2%	103%
Brc1cccc(-c2cc(-c3ccc4c(c3)OC=CO4)[nH]n2)c1	58.7%	56.7%	59.3%	50.4%	108%	43.7%	29.9%	42.6%	22%	29.2%	27.6%	22.5%	42.3%	71.5%	82.1%	67.9%	41.3%	58.8%	15.3%
CN1CCN(Cc2ccc(NC(=O)c3cncc(C#Cc4cnc5ccc(N)nn45)c3)cc2C(F)(F)F)CC1	-27.9% (active)	37.1%	15.7%	96.3%	40.4%	27.7%	13.8%	67%	11.8%	7.21% (active)	5.19% (active)	24.7%	16.5%	32%	46.1%	45.3%	-4.68% (active)	20.6%	89.8%

Compound	growth [1]	growth [2]	growth [3]	growth [4]	growth [5]	growth [6]	growth [7]	growth [8]	growth [9]	growth [10]	growth [11]	growth [12]	growth [13]	growth [14]	growth [15]	growth [16]	growth [17]	growth [18]	growth [19]
CN1CCN(c2ccc(Nc3nc(NCCNS(=O)(=O)c4ccc5ccccc5c4)c4sccc4n3)cc2)CC1	103%	86.2%	79.6%	68.9%	127%	86.8%	69.5%	86.9%	41.9%	41.6%	-21.3% (active)	49.8%	60.3%	90.1%	82.3%	128%	82.3%	75%	90.3%
COc1ccc(-c2cc(-c3ccc(N4CCOCC4)cc3)n3c(n2)nc2ccccc23)cc1OC	97.8%	88.3%	78.6%	39.2%	98.8%	93.6%	50.6%	63%	63.7%	51.4%	70.3%	57.5%	82.5%	108%	87.9%	118%	95.1%	98.2%	87.9%
O=C1[C@@H]2Cc3c([nH]c4ccccc34)[C@@H](c3ccc(Cl)cc3)N2C(=O)CN1C1CCN(Cc2ccccc2)CC1	92.7%	54.6%	55%	30.5%	78.9%	51.4%	26.2%	76.1%	20.1%	13.5%	-25.3% (active)	18.9%	43.9%	90.1%	49.1%	80.5%	29%	65.9%	51.2%
O=C(COc1ccc(/C=C2\C(=O)Nc3cc(Cl)ccc32)cc1)Nc1ccc(Cl)cc1	95.6%	78.2%	78.9%	46.5%	127%	57.8%	55.4%	102%	48.9%	50.1%	54.8%	60.4%	63.4%	67.7%	66.5%	87.1%	73.3%	79.1%	66.8%
O=C1CSC(c2cn(-c3ccccc3)nc2-c2ccc(Cl)cc2)N1c1ccccc1 (stereo not drawn)	112%	98.8%	114%	83.8%	118%	104%	92.3%	125%	103%	114%	109%	103%	104%	112%	110%	114%	114%	108%	104%
COC(=O)c1ccc(NC2=C(Cl)C(=O)c3nc(C)ccc3C2=O)cc1	88.3%	76.6%	77%	61.7%	152%	35.1%	80.2%	77.9%	16.1%	19.8%	22.3%	36.9%	70.1%	105%	58.5%	125%	41.4%	71.5%	19.7%
O=C(CSc1nc2ccccc2c(=O)n1CCc1ccccc1)Nc1ccc(S(=O)(=O)Nc2ccc(Cl)nn2)cc1	111%	86.9%	94.9%	65.1%	149%	90.6%	75.1%	107%	99.2%	99.8%	95.9%	102%	92%	95.8%	93.1%	94.1%	95.6%	97.1%	91.7%
CCc1cc(OC(=O)N2CCN(CCC(C)(COC(C)(C)C)COC(C)(C)C)CC2)ccc1Nc1cc(-c2ccc(-n3cccn3)cc2)[nH]n1	102%	66.1%	62.1%	81.3%	103%	81%	64.9%	81.2%	56.7%	52.9%	37.9%	60.5%	84.3%	89.1%	60.8%	105%	67%	68.2%	74.5%
CC(C)(C)OC(=O)NCc1ccc(CNc2c([N+](=O)[O-])cnc3ccccc23)cc1	29.7%	44.2%	75.9%	50.3%	80.4%	61.1%	67.1%	36.2%	59.8%	34.4%	37.1%	43.6%	63.4%	93.6%	54.8%	68%	76.5%	76.9%	38.2%
CN1CCN(Cc2ccc(NC(=O)c3cncc(C#Cc4cnc5ccc(OCCCS(C)(=O)=O)nn45)c3)cc2C(F)(F)F)CC1	-82% (active)	-10.7% (active)	-15.8% (active)	-12.9% (active)	-6.6% (active)	-16.1% (active)	-14% (active)	-90.9% (active)	6.43% (active)	2.88% (active)	3.03% (active)	-3.99% (active)	-20.5% (active)	3.1% (active)	-29.7% (active)	-10.9% (active)	-13.9% (active)	-24.1% (active)	75%
COc1ccc(C(=NNS(=O)(=O)c2ccc(C)cc2)c2ccccc2)cc1OC	101%	95.4%	98.9%	77.4%	96.6%	98%	80.7%	98.3%	102%	98.3%	111%	93.6%	97.5%	103%	102%	107%	90.8%	104%	96.8%
CN1CCN(Cc2ccc(NC(=O)c3cncc(C#Cc4cnc5ccc(NCCO)nn45)c3)cc2C(F)(F)F)CC1	-89% (active)	-0.668% (active)	1.09% (active)	58.4%	-16.3% (active)	8.5% (active)	-3.82% (active)	-94.3% (active)	9.38% (active)	3.21% (active)	4.47% (active)	-15.2% (active)	1.73% (active)	5.23% (active)	-9.76% (active)	-10.5% (active)	-1.21% (active)	-13.3% (active)	81.1%
COc1ccc2[nH]cc(-c3nn4cc(-c5ccncc5)nc4s3)c2c1	101%	55.4%	83.5%	23.3%	109%	57.5%	56.9%	68.9%	37.9%	50.4%	61.5%	43.8%	52%	107%	71.1%	88.3%	41.4%	87.5%	48.9%
O=C1C(SCc2ccccc2)=C(Cl)CN1c1ccc(Cl)cc1	79.9%	106%	100%	-88.1% (active)	111%	98.1%	90.7%	114%	70.8%	68%	1.35% (active)	88.8%	95.2%	109%	103%	117%	104%	100%	105%
CCN(CC)S(=O)(=O)c1ccc(-c2nc(C(Cl)Cl)nc3cc(-c4ccc(F)cc4)nn23)cc1	82.3%	32%	67.6%	27.6%	49.9%	0.483% (active)	12%	56.2%	73.9%	56.6%	30.8%	6.42% (active)	27.6%	51.6%	45.2%	42.7%	56.9%	36.4%	23.5%
COc1ccc(/C(=N\N=C(N)N)c2ccc(Cl)cc2)cc1OC	99.9%	72.6%	70.8%	83.7%	77%	94.8%	50.1%	76.5%	67.3%	52.5%	42.7%	70.4%	87.2%	78.2%	88.4%	78.5%	51.5%	67.5%	99.3%
